This is part of a sample that, as a whole, favours compounds with a hit. Of some 79,000 tested, about 15% had one in any assay. Activity calls are given as the source filed them. Rule as the data show it: active = growth inhibition above about 70%; inactive = the rest.
How the values were obtained:
[1] = NCI Yeast Anticancer Drug Screen. Data for the rad52 strain (AID 147);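 also: 0% = growth of vehicle-treated control cultures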; conditions: S. cerevisiae rad52 mutant growth inhibition, stronger effect = higher value
Method in brief: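 Vehicle-treated cultures served as the reference for growth inhibition of compound-exposed yeast bearing a DNA repair mutation.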

[2] = NCI Yeast Anticancer Drug Screen. Data for the wt1 strain (AID 149);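 also: 0% = growth of vehicle-treated wt1 cultures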; conditions: S. cerevisiae wt1 strain (SPY 50644) growth inhibition, stronger effect = higher value
Method in brief: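 Growth inhibition read against vehicle controls after compound exposure of the wt1 yeast strain.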

[3] = NCI Yeast Anticancer Drug Screen. Data for the rad50EPP+ strain (AID 151);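 also: 0% = growth of vehicle-treated control cultures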; conditions: S. cerevisiae rad50 mutant strain, stronger effect = higher value
Method in brief: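 In this screen, rad50EPP+ yeast were exposed to compounds. Growth inhibition was scored against vehicle-treated controls.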

[4] = NCI Yeast Anticancer Drug Screen. Data for the mgt1 strain (AID 153); conditions: S. cerevisiae mgt1 mutant growth inhibition, stronger effect = higher value
Method in brief: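 mgt1 strain exposed; growth vs vehicle control recorded as inhibition.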

[5] = NCI Yeast Anticancer Drug Screen. Data for the rad50 strain (AID 155);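 also: 0% = growth of vehicle-only cultures of the same strain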; conditions: S. cerevisiae rad50 strain growth inhibition, stronger effect = higher value
Method in brief: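 Readout: growth inhibition relative to vehicle-treated cultures. Compound exposure was carried out in a genetically defined yeast strain deficient in DNA damage repair.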

[6] = NCI Yeast Anticancer Drug Screen. Data for the mec2-1 strain (AID 157); conditions: S. cerevisiae mec2-1 strain, stronger effect = higher value
Method in brief: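 Vehicle-treated cultures served as reference for growth inhibition of compound-exposed mec2-1 yeast.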

[7] = NCI Yeast Anticancer Drug Screen. Data for the rad14 strain (AID 159);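 also: 0% = growth of vehicle-treated control cultures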; conditions: S. cerevisiae rad14 strain growth inhibition, stronger effect = higher value
Method in brief: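 Growth inhibition vs vehicle controls; genetically altered yeast strain (DNA damage repair defect) treated with test compounds.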

[8] = NCI Yeast Anticancer Drug Screen. Data for the sgs1 mgt1 strain (AID 161);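 also: 0% = growth of cultures given vehicle only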; conditions: S. cerevisiae sgs1 mgt1 strain, stronger effect = higher value
Method in brief: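 Read-out: growth inhibition vs vehicle controls. Cells: mutant yeast strain deficient in DNA damage repair.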

[9] = NCI Yeast Anticancer Drug Screen. Data for the CLN2oe strain (AID 163);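 also: 0% = growth of vehicle-only control cultures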; conditions: S. cerevisiae CLN2oe strain, stronger effect = higher value
Method in brief: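 Inhibition relative to vehicle-treated yeast is reported. Cells: strain with genetic alteration in cell-cycle control, grown with compound.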

[10] = NCI Yeast Anticancer Drug Screen. Data for the cln2 rad14 strain (AID 165);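 also: 0% = growth equal to vehicle treated cultures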; conditions: S. cerevisiae cln2 rad14 strain, stronger effect = higher value
Method in brief: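 Each compound was tested on cln2 rad14 yeast. Inhibition of growth was calculated against vehicle-exposed controls.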

[11] = NCI Yeast Anticancer Drug Screen. Data for the bub3 strain (AID 167); conditions: S. cerevisiae bub3 mutant strain, stronger effect = higher value
Method in brief: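 Readout: yeast growth inhibition, expressed relative to vehicle-only wells. The test organism is a mutant strain from a panel with lesions in DNA repair or checkpoint genes.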

[12] = NCI Yeast Anticancer Drug Screen. Data for the wt2 strain (AID 169);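 also: 0% = growth of vehicle-treated yeast cultures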; conditions: S. cerevisiae wt2 strain growth inhibition, stronger effect = higher value
Method in brief: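 Inhibition of yeast growth was determined after compound treatment, normalised to controls receiving only vehicle.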

[13] = NCI Yeast Anticancer Drug Screen. Data for the mlh1 strain (AID 171);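 also: 0% = growth of vehicle-treated control cultures of the same strain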; conditions: S. cerevisiae mlh1 strain growth inhibition, stronger effect = higher value
Method in brief: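 Vehicle-normalised growth inhibition of a repair- or checkpoint-altered yeast strain following compound treatment.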

[14] = NCI Yeast Anticancer Drug Screen. Data for the sgs1 strain (AID 173);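 also: 0% = growth of vehicle-only control cultures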; conditions: S. cerevisiae sgs1 mutant, stronger effect = higher value
Method in brief: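 Screen format: yeast with repair or checkpoint alterations, compound exposure, growth read relative to vehicle.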

[15] = NCI Yeast Anticancer Drug Screen. Data for the mlh1 rad18 strain (AID 175); conditions: S. cerevisiae mlh1 rad18 strain growth inhibition, stronger effect = higher value
Method in brief: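 Vehicle-treated cultures served as the reference for growth inhibition in a yeast strain carrying DNA damage repair alterations exposed to each compound.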

[16] = NCI Yeast Anticancer Drug Screen. Data for the rad18 strain (AID 177); conditions: S. cerevisiae rad18 mutant growth inhibition, stronger effect = higher value
Method in brief: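 Test articles were incubated with altered yeast defective in DNA damage repair. Results are given as inhibition of growth versus vehicle.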

[17] = at 5.0 µM (retest, dose inferred, filed as 0.5)
[18] = at 50.0 µM (retest, dose inferred, filed as 5.0)

Measured: growth inhibition

CCOC(=O)c1cc([N+](=O)[O-])cc([N+](=O)[O-])c1Sc1ncnc2nc[nH]c12
inactive: [1]; at 1.2 µM 13% | [1]; at 3.7 µM 2% | [1]; at 11.0 µM 11% | [1]; at 33.0 µM 62% | [2]; at 1.2 µM -29% | [2]; at 3.7 µM -44% | [2]; at 11.0 µM -32% | [2]; at 33.0 µM 50% | [3]; at 1.2 µM -6% | [3]; at 3.7 µM -11% | [3]; at 11.0 µM 13% | [3]; at 33.0 µM 62% | [4]; at 1.2 µM -17% | [4]; at 3.7 µM -18% | [4]; at 11.0 µM -8% | [5]; at 1.2 µM -15% | [5]; at 3.7 µM -15% | [5]; [17] 36% | [5]; at 11.0 µM 1% | [5]; at 33.0 µM 68% | [5]; at 50.0 µM 36% | [6]; at 1.2 µM -33% | [6]; at 3.7 µM -28% | [6]; [17] 22% | [6]; at 11.0 µM -2% | [6]; at 33.0 µM 65% | [6]; [18] 69% | [6]; at 50.0 µM 60% | [7]; at 1.2 µM -30% | [7]; at 3.7 µM -21% | [7]; at 11.0 µM -9% | [7]; at 33.0 µM 66% | [8]; [17] 52% | [8]; at 50.0 µM 62% | [9]; at 1.2 µM -19% | [9]; at 3.7 µM -33% | [9]; at 11.0 µM -23% | [9]; at 33.0 µM 54% | [10]; [17] 5% | [10]; [18] -16% | [11]; at 1.2 µM -26% | [11]; at 3.7 µM -12% | [11]; [17] 38% | [11]; at 11.0 µM -11% | [11]; at 50.0 µM 59.5% | [12]; at 1.2 µM -29% | [12]; at 3.7 µM -22% | [12]; at 11.0 µM -24% | [12]; at 33.0 µM 18% | [13]; at 1.2 µM -31% | [13]; at 3.7 µM 2% | [13]; at 11.0 µM 2% | [14]; at 1.2 µM -11% | [14]; at 3.7 µM -5% | [14]; at 11.0 µM 2% | [15]; [17] 42% | [16]; at 1.2 µM -18% | [16]; at 3.7 µM -7% | [16]; at 11.0 µM 28%
active: [1]; at 100.0 µM 95% | [2]; at 100.0 µM 97% | [3]; at 100.0 µM 82% | [4]; at 33.0 µM 83% | [4]; at 100.0 µM 98% | [5]; [18] 75% | [5]; at 100.0 µM 96% | [6]; at 100.0 µM 97% | [7]; at 100.0 µM 97% | [8]; [18] 75% | [9]; at 100.0 µM 97% | [10]; at 50.0 µM 77.2% | [11]; at 33.0 µM 70% | [11]; [18] 70% | [11]; at 100.0 µM 96% | [12]; at 100.0 µM 96% | [13]; at 33.0 µM 85% | [13]; at 100.0 µM 97% | [14]; at 33.0 µM 74% | [14]; at 100.0 µM 96% | [15]; [18] 89% | [15]; at 50.0 µM 78.5% | [16]; at 33.0 µM 81% | [16]; at 100.0 µM 97%

— PubChem BioAssay (NCI)
